The source of these data is PubChem BioAssay (NCATS).

Molecules are shown by their SMILES. Inconclusive results are not listed. The source made the active and inactive calls. Calls follow the shape of the dose curve; as a rule, active = well fitted curve in the direction sought with a large enough effect; inconclusive = small, poorly fitted or top-dose-only effect, or another doubt; inactive = no such curve, though single readings can be large; an effect the other way counts as inactive or inconclusive.

The target in assay [1] is Glutathione peroxidase 1 (Homo sapiens) (UniProt P07203). Description: Primary qHTS Assay for Inhibitors of Recombinant Selenoprotein Glutathione Peroxidase 1 (GPX1) (AID 1845191). Also: nearly all actives have a fitted effect of over 65% in size. The settings on record: outcome: dose series up to 48.8 µM. In short, it runs like this: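 10 nM GPX1 + cpd, 30 min RT; start w/ 1 mM GSH, 0.5 mM cumene hydroperoxide, 0.5 mM NADPH, 100 nM GR, 0.01% BSA; buffer 50 mM Tris-HCl pH 7.5, 2 mM EDTA, 150 mM NaCl; Fl 340/450, 0 & 15 min.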
(In general: In qHTS, concentration-response curves come from the screen itself.)

The target in assay [2] is Phospholipid hydroperoxide glutathione peroxidase GPX4 (Homo sapiens) (UniProt P36969). Description: Primary qHTS Assay for Inhibitors of Recombinant Selenoprotein Glutathione Peroxidase 4 (GPX4) (AID 1845192). Also: nearly all actives have a fitted effect of over 65% in size. In short, it runs like this: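 NADPH consumption, followed by fluorescence at 340/450 nm between 0 and 15 min, reports GPX4 activity via coupled glutathione reductase (100 nM). Enzyme 200 nM was pre-exposed to compound 30 min; 0.5 mM cumene hydroperoxide and 1 mM GSH served as substrates.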

Assay [3] addresses Metallo-beta-lactamase type 2 (Klebsiella pneumoniae) (UniProt C7C422). Description: qHTS to identify inhibitors of the New Delhi Metallo-beta-lactamase (NDM): assay validation screen against the NCATS LOPAC Collection (AID 1794843).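 Also: nitrocefin turnover by NDM-1 measured as 485 nm absorbance at plateau; series mostly up to about 38 µM.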 Summed up: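 NDM-1 at 2 nM final in 50 mM HEPES pH 7.0 with 1 uM ZnSO4 and 0.01% Tween20 was preincubated with library compounds in DMSO. Nitrocefin (50 uM stock) was then added, and absorbance at 485 nm was read at the kinetic plateau.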

Assay [4] has as its target Luciferin 4-monooxygenase (Photinus pyralis) (UniProt P08659). Description: Primary firefly luciferase (FLuc) qHTS assay for identification of artifact compounds. (AID 1845220). Also: nearly all actives have a fitted effect of over 60% in size. The settings on record: outcome: dose series up to 54.1 µM. Summed up: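 Compounds sat 15 min at room temperature with 10 uM luciferin and 10 uM ATP (pH 7.6 Tris acetate). Firefly luciferase (10 nM final) was then added, and luminescence was read 5 min later. Data normalized to no-enzyme and DMSO controls were Hill-fitted.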

Assay [5] in a line: Primary fluorescence-based thiol-reactive (MSTI) qHTS assay for identification of artifact compounds. (AID 1845221).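 Also: series mostly up to about 54 µM; thiol-reactive compounds lower the probe fluorescence signal; nearly all actives have a fitted effect of over 65% in size.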 In short, it runs like this: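 Reactivity toward the thiol probe MSTI (4 uM) is scored by fluorescence at Ex/Em 525/598 nm after 1 h at room temperature. Acetyl-MSTI and MSTI define the activity scale.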
Assay [6] deals with Nanoluciferase (engineered Oplophorus gracilirostris luciferase). The experiment in a line: Primary Nanoluciferase (NLuc) qHTS assay for identification of artifact compounds. (AID 1845222). Also: series mostly up to about 54 µM. In short, it runs like this: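 Luminescence from secreted NLuc (filtered, 1:55-diluted S16 cell medium) read 5 min after Nano-Glo substrate; compounds preincubated 15 min, RT. Hill fits of inhibition normalized to DMSO and no-enzyme.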

Assay [7] can be described thus: Quantitative High-Throughput drug screen in 47 multiple myeloma cell lines against the NCATS MIPE library collection: FR4_PLB cell viability assay (AID 1918924; also: potency is read from the fitted curve at half-maximal effect; nearly all actives have a fitted effect of over 35% in size). Summed up: (§1)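 Primary qHTS used for cherry-picking: cells at 500/well, library compounds for 48 h (37C, 5% CO2), luminescent ATP assay.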
The nature of assay [8]: Quantitative High-Throughput drug screen in 47 multiple myeloma cell lines against the NCATS MIPE library collection: Delta47_JCRB cell viability assay (AID 1918925; also: potency is read from the fitted curve at half-maximal effect; nearly all actives have a fitted effect of over 45% in size). Summed up: (§2)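 CellTiter-Glo luminescence (ATP) after 48 h compound exposure, 37C/5% CO2; 500 cells/well; MIPE 4.0 approved/investigational drugs pinned in; DMSO = 100%, media only = 0% viability.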
A short description of assay [9]: Quantitative High-Throughput drug screen in 47 multiple myeloma cell lines against the NCATS MIPE library collection: EJM_DSMZ cell viability assay (AID 1918926; also: potency is read from the fitted curve at half-maximal effect; nearly all actives have a fitted effect of over 30% in size). In short, it runs like this: as §2
The nature of assay [10]: Quantitative High-Throughput drug screen in 47 multiple myeloma cell lines against the NCATS MIPE library collection: AMO1_DSMZ cell viability assay (AID 1918927; also: potency is read from the fitted curve at half-maximal effect; nearly all actives have a fitted effect of over 30% in size). Summed up:
as §2

Assay [11] in a line: Quantitative High-Throughput drug screen in 47 multiple myeloma cell lines against the NCATS MIPE library collection: ARP1_JJKsccF8 cell viability assay (AID 1918928; also: potency is read from the fitted curve at half-maximal effect; nearly all actives have a fitted effect of over 40% in size). Summed up: (§3)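 Myeloma cells, 500 per well, were exposed to MIPE 4.0 drugs by pin transfer for 48 h at 37 °C, 5% CO2. Viability was read as ATP luminescence with CellTiter-Glo, normalised to DMSO-only (100%) and medium-only (0%) wells.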

Assay [12] is described as follows: Quantitative High-Throughput drug screen in 47 multiple myeloma cell lines against the NCATS MIPE library collection: ARD_JJKsccE7 cell viability assay (AID 1918929; also: potency is read from the fitted curve at half-maximal effect). Summed up: as §2
A short description of assay [13]: Quantitative High-Throughput drug screen in 47 multiple myeloma cell lines against the NCATS MIPE library collection: Karpas620_DSMZ cell viability assay (AID 1918959). Also: potency is read from the fitted curve at half-maximal effect; nearly all actives have a fitted effect of over 30% in size. Summed up: as §1
The nature of assay [14]: Quantitative High-Throughput drug screen in 47 multiple myeloma cell lines against the NCATS MIPE library collection: KMM1_JCRB cell viability assay (AID 1918960). Also: potency is read from the fitted curve at half-maximal effect; nearly all actives have a fitted effect of over 30% in size. Summed up: as §3
The nature of assay [15]: Quantitative High-Throughput drug screen in 47 multiple myeloma cell lines against the NCATS MIPE library collection: Karpas417_ECACC cell viability assay (AID 1918961). Also: potency is read from the fitted curve at half-maximal effect. The conditions noted are these: Karpas417 myeloma viability, CellTiter-Glo ATP luminescence, 48 h. Summed up:
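We plated 500 myeloma cells per well, pinned in MIPE 4.0 compounds, and incubated for 48 hours at 37C. ATP was then quantified with CellTiter-Glo, with DMSO and media-only wells defining 100% and 0%.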
(In general: In ATP-based viability assays light output follows the ATP content of the culture.)

Assay [16] in a line: Quantitative High-Throughput drug screen in 47 multiple myeloma cell lines against the NCATS MIPE library collection: KHM11_PLB cell viability assay (AID 1918962). Also: potency is read from the fitted curve at half-maximal effect; nearly all actives have a fitted effect of over 35% in size. The settings on record: KHM11 myeloma cell viability, CellTiter-Glo ATP luminescence, 48 h. In short, it runs like this:
as §1

Assay [17] can be described thus: Quantitative High-Throughput drug screen in 47 multiple myeloma cell lines against the NCATS MIPE library collection: JIM3_ECACC cell viability assay (AID 1918963; also: potency is read from the fitted curve at half-maximal effect; nearly all actives have a fitted effect of over 35% in size). In short, it runs like this: as §1
Assay [18] is described as follows: Quantitative High-Throughput drug screen in 47 multiple myeloma cell lines against the NCATS MIPE library collection: JIM1_ECACC cell viability assay (AID 1918964; also: potency is read from the fitted curve at half-maximal effect). In short, it runs like this:
as §2

Chain of Glutathione peroxidase 1 (Homo sapiens) (P07203 whole entry, looked up): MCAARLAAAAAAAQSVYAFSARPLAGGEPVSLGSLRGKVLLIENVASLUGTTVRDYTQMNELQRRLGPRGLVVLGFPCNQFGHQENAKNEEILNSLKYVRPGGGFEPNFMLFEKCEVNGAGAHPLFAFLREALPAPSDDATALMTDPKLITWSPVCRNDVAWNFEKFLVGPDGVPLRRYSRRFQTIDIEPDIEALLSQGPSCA
Chain of Phospholipid hydroperoxide glutathione peroxidase GPX4 (Homo sapiens) (P36969 whole entry, looked up): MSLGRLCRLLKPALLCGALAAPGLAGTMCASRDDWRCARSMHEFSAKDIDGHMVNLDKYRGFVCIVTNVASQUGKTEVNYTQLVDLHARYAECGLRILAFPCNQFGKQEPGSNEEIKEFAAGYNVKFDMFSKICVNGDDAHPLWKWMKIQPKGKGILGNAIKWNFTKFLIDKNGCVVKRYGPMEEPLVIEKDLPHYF
Chain of Metallo-beta-lactamase type 2 (Klebsiella pneumoniae) (C7C422 whole entry, looked up): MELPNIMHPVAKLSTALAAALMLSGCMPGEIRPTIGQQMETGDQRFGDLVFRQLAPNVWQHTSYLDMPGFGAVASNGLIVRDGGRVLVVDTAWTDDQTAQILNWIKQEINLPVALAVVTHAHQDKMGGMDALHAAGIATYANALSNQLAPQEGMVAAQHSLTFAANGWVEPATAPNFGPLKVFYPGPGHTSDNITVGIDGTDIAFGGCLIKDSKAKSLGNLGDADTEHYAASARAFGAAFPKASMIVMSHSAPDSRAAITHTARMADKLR

Turning to `Cc1ccc(N=CN(C)C=Nc2ccc(C)cc2C)c(C)c1`, the result in [1] was inactive. Besides, the Potency result in assay [2] was “inactive”.

Consider `CC(C)[N+](C)(CCC(C(N)=O)(c1ccccc1)c1ccccc1)C(C)C`, for which, in assay [1], the result was inactive. Besides, in assay [2], the Potency result was “inactive”.

Regarding `CNC(C)Cc1ccccc1OC` (centres undefined), the outcome in assay [1] was inactive.

For the compound `NC(=O)CN1CCCC1=O`, the result in assay [3] and in [1] was inactive.

As to `CC(C)(O)C(Cl)(Cl)Cl`, the result in [1] was inactive. Also, the Potency entry in assay [2] is “inactive”.

In the case of `CCN(CC)Cc1nccn1-c1ccc([N+](=O)[O-])cc1C(=O)c1ccccc1Cl`, the result in [1] was inactive.

As to `CCCCCCCCCCCC[N+](C)(C)CCOc1ccccc1`, the Potency result in [2] was “inactive”.

Consider `CCOC(=O)c1ncn2c1CN(C)C(=O)c1c(I)cccc1-2`, for which the outcome in [1], in assay [4], in assay [5] and in [6] was inactive.

With `COP(=O)(OC)OC=C(Cl)Cl`, the Potency result in assay [2] was “inactive”.

Take `Oc1ccc([C@H]2CNCc3c2ccc(O)c3O)cc1O`: the Potency result in assay [2] is “inactive”.

With `Cc1nnc2n1-c1sc(CCC(=O)N3CCOCC3)cc1C(c1ccccc1Cl)=NC2`, in [2], the Potency result is “inactive”.

Take `CCCOC(=O)Cc1ccc(OCC(=O)N(CC)CC)c(OC)c1`: in assay [2], the Potency result is “inactive”. Besides, the result in [4], in assay [5] and in [6] was inactive.

On to `CCCCC1C(=O)NC(=O)N(C2CCCCC2)C1=O` (centres undefined), for which the compound was classed as inactive in [4], in assay [5] and in [6].

As for `O=c1n(Cl)c(=O)n(Cl)c(=O)n1Cl`, the Potency result in assay [2] is “inactive”.

On to `O=C(N[C@H]1N=C(c2ccccc2F)c2cccc3c2N(CC3)C1=O)c1cc2ccccc2[nH]1`, for which the result in [4], in assay [5] and in assay [6] was inactive.

On to `CC[C@H]1C[C@H]2[C@@H]3CCC4=CC(=O)CC[C@@H]4[C@H]3CC[C@]2(C)[C@H]1O`, for which the result in assay [1], in assay [4], in [5] and in [6] was inactive.

In the case of `COc1ccc2c(C(=O)c3ccc(Cl)cc3)c(C)n(CC(=O)O)c2c1`, the outcome in assay [4], in [5] and in assay [6] was inactive.

Take `Cc1cccc(Cc2cnc[nH]2)c1C`: the Potency result in [2] was “inactive”.

`CCOC(=O)c1cncn1C(C)c1ccccc1` (centres undefined): the result in [1], in [4], in assay [5] and in [6] was inactive.

On to `C[C@@H]1C[C@@H]([C@H](O)CC2CC(=O)NC(=O)C2)C(=O)[C@@H](C)C1`, for which the Potency result in assay [2] was “inactive”. Besides, the Potency in assay [7] is 743 nM (active); in assay [8] it was 743 nM (active); in [9] it was 3.32 µM (active); in assay [10] it was 469 nM (active); in assay [11], 52.6 nM (active); in assay [12], 166 nM (active). Moreover, the Potency in [13] was 662 nM (active); in assay [14] it was 209 nM (active); in assay [15] it was 469 nM (active); in assay [16], 372 nM (active); in assay [17], 418 nM (active); in [18], 148 nM (active).
